# In the library only some 12% were active in any assay of this set; here they are far more common.
# JMJD2A Tudor inh: qHTS Assay for Inhibitors of JMJD2A-Tudor Domain; 390,000 compounds, 4.4% hits; Lysine-specific demethylase 4A (Homo sapiens), O75164; Potency, µM (highest dose often 114 µM), for the others: top-dose activity change, negative = inhibition, usual class: inhibitors; AlphaScreen JMJD2A-Tudor / H3K4me3 peptide binding; further: on the % scale 0 is the no-effect control and ±100 the full control effect; nearly all actives have a fitted effect of over 50% in size
# BAZ2B block: qHTS Assay for Inhibitors of BAZ2B. Potency, µM (top dose mostly 114 µM), for inactives: at the top dose activity change, negative = inhibition, most hits filed as inhibitors. 360,000 compounds, 4.4% hits. Bromodomain adjacent to zinc finger domain protein 2B (Homo sapiens), Q9UIF8. AlphaScreen BAZ2B-H3K14Ac peptide displacement; further: on the % scale 0 is the no-effect control and ±100 the full control effect; nearly all actives have a fitted effect of over 60% in size
#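 Compounds, titrated to a top concentration of 110 uM, were incubated 30 min at room temperature with preformed BAZ2B/acetyl-K14 H3 peptide complex (50 nM each). Proximity signal was measured by AlphaScreen after 20 min with beads.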
# Sfp PPTase inh: qHTS Assay for Inhibitors of Bacillus subtilis Sfp phosphopantetheinyl transferase (PPTase). 4'-phosphopantetheinyl transferase ffp (Bacillus subtilis), Q9F4F7. Biochemical Sfp PPTase activity, qHTS. Potency, µM, inactives show largest response in the series, negative = inhibition, most hits filed as inhibitors. 310,000 compounds, 3.5% hits. AID 1490, 2009;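 further: the enzyme is Sfp with the accession as filed and its product quenches rhodamine fluorescence; 0% = enzyme reaction without inhibitor and -100% = no enzyme wells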
#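 Fluorescence-quenching assay with 15 nM Sfp, 5 uM rhodamine-CoA and 12.5 uM BHQ-2-labelled ybbR peptide in pH 7.6 Hepes/MgCl2 buffer. Enzyme was pre-incubated with compound for 15 min at room temperature. Rate was taken from the 30-min fluorescence change (525/598 nm).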
# PLK1 PBD inh: qHTS for Inhibitors of PLK1-PDB (polo-like kinase 1 - polo-box domain): Primary Screen. Serine/threonine-protein kinase PLK1 (Homo sapiens), P53350. Plk1 PBD binding of FITC phosphopeptide, fluorescence polarization. Potency, µM, for the others: max response, negative = inhibition, most hits filed as inhibitors. 360,000 compounds, 2.8% hits; further: series mostly up to about 57 µM; on the % scale 0 is the no-effect control and ±100 the full control effect; nearly all actives have a fitted effect of over 65% in size
# HP1b chromo inh: HTS for Inhibitors of HP1-beta Chromodomain Interactions with Methylated Histone Tails; AlphaScreen HP1-beta / biotin-H3K9me3 peptide binding; Potency, µM (series often up to 114 µM), without a hit: at the highest dose activity change, negative = inhibition, usual class: inhibitors; 390,000 compounds, 0.56% hits; further: nearly all actives have a fitted effect of over 70% in size
# Target sequence (P83916 whole entry, looked up): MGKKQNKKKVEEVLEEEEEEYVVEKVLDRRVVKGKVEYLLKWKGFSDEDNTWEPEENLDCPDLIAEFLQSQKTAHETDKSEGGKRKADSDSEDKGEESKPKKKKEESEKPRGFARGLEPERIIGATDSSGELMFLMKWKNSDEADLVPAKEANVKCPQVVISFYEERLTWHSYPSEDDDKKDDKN
#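 AlphaScreen: HP1-beta (50 nM) preformed 30 min with biotin-H3(1-18)K9me3 peptide (50 nM) in PBS pH 7.4, 0.01% Tween-20. Compound added for 30 min at RT, then streptavidin donor/nickel chelate acceptor beads (10 ug/mL) for 30 min.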
# G9a block: qHTS Assay for Inhibitors of Histone Lysine Methyltransferase G9a | Histone-lysine N-methyltransferase EHMT2 (Homo sapiens), Q96KQ7 | G9a H3K9 monomethylation, AlphaScreen, 2 h | Potency, µM (doses to about 102 µM), without a hit: at the highest dose activity, negative = inhibition, actives largely listed as inhibitors | 350,000 compounds, 8.8% hits | AID 504332, 2011; further: on the % scale 0 is the no-effect control and ±100 the full control effect; nearly all actives have a fitted effect of over 75% in size
# Target sequence (Q96KQ7 913-1193 limits assumed): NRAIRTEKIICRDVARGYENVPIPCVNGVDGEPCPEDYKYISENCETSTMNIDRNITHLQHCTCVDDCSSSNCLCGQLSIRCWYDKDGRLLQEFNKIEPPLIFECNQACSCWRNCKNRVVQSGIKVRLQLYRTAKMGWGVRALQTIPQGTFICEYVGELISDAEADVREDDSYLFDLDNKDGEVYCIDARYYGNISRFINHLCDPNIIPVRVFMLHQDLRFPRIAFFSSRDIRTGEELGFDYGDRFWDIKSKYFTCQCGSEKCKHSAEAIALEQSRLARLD
#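 AlphaScreen detection with an anti-monomethyl H3K9 antibody quantified product after a 2 h room-temperature reaction containing 500 nM biotinylated H3K9 peptide, 20 µM SAM and 20 nM enzyme, which had been preincubated 15 min with compound.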
# TbPYK confirm: qHTS of Trypanosoma Brucei Inhibitors: Confirmatory Assay for Cherry-picked Compounds. recombinant TbPYK, Kinase-Glo ATP luminescence. Potency, µM (titrated, usually from 76.9 µM), for the others: top-dose activity change, negative = inhibition, usual class: inhibitors. 890 compounds, 67% hits. shares compounds with PLK1 PBD inh; further: on the % scale 0 is the no-effect control and ±100 the full control effect; nearly all actives have a fitted effect of over 70% in size
# TbPYK orthogonal: qHTS of Trypanosoma Brucei Inhibitors: Orthogonal Assay for Cherry-picked Compounds; shares compounds with PLK1 PBD inh; recombinant TbPYK, ADP-Glo luminescence, 60 min; Potency, µM (series often up to 76.9 µM), for the others: top-dose activity change, negative = inhibition, hits mostly inhibitors; 890 compounds, 62% hits; further: on the % scale 0 is the no-effect control and ±100 the full control effect; nearly all actives have a fitted effect of over 75% in size
# * = called active by the depositor; ? = inconclusive; . = no result given; [ ] = another dose, or the depositor's remark. The call rests on the fitted dose curve; in most records, active means well fitted curve in the direction sought with a large enough effect; inconclusive means small, poorly fitted or top-dose-only effect, or another doubt; inactive means no such curve, though single readings can be large; an effect the other way counts as inactive or inconclusive. Potency means the concentration at half of the fitted maximal effect.
SMILES,JMJD2A Tudor inh,BAZ2B block,Sfp PPTase inh,PLK1 PBD inh,HP1b chromo inh,G9a block,TbPYK confirm,TbPYK orthogonal
C[C@@H]1CNCCN1S(=O)(=O)c1cccc2cnccc12,.,.,2.1%,.,.,.,.,.
CCOC(=O)N1CCN(C(=O)c2cccc(NS(=O)(=O)c3ccc(F)c(F)c3)c2)CC1,-2.1%,1.3%,7.8%,3.6%,22.3%,-12.3%,.,.
CCN1c2ccccc2-c2nc3ccccc3n2C1c1cccs1 (stereo unspecified),63.7%,58.5%,-12.3%,-3.6%,169.1%,67.0%[59 µM],.,.
CC(=O)OCCNc1cc(N2CCN(C)CC2)c2noc3c2c1C(=O)c1ccccc1-3,50.1µM*,39.8µM*,3.9%,20.0%,-11.8%,?,10µM*,?
Cc1ccc(CCNC(=O)C2CCCN(C(=O)c3cc4sccc4n3C)C2)cc1 (stereo unspecified),-36.0%,-6.9%,11.4%,-9.0%,-8.4%,14.2%[12.7 µM],2.51µM*,10µM*
O=C(CSc1cc([N+](=O)[O-])cc(S(=O)(=O)Cc2ccccc2)c1)NC1CC1,-16.4%,-4.1%,?,?,1.4%,?,?,25.1µM*
Cc1cc(SCC(=O)N2CCCC2=O)nc2c(C)cccc12,-3.4%,6.1%,.,-2.6%,29.6%,-29.1%[59 µM],.,.
O=S(=O)(c1ccccc1Cl)N1CCN(c2nc(-c3cccs3)nc3ccccc23)CC1,-2.0%,.,.,.,45.8%,.,.,.
O=c1[nH]c2ccc(Cl)cc2c(-c2ccccc2)c1SC(=S)N1CCOCC1,?,-34.4%,11.2µM*,26.7µM*,-19.5%,?,4.47µM*,5.62µM*
COc1ccc(Nc2nc(N3CCOCC3)nc(N3CCOCC3)n2)c(OC)c1,-34.6%,-31.4%,19.1%,0.3%,16.6%,8.4%[0.501 µM],.,.
O=C1OC(Nc2ccc3c(c2)OCO3)c2ccccc21 (stereo unspecified),50.1µM*,39.8µM*,56.2µM*,-15.2%,?,?,0.501µM*,12.6µM*
O=c1[nH]c2ccc(Cl)cc2c(-c2ccccc2)c1SC(=S)N1CCCCC1,?,?,14.1µM*,11.9µM*,?,11.2µM*,5.62µM*,7.94µM*
Cc1cc(N2CCN(C)CC2)nc2ccc(NC(=O)Nc3cccc(Cl)c3)cc12,-19.4%,-4.8%[57.1 µM],.,.,10.8%,?,.,.
O=C1NC(=Nc2ccccc2)S/C1=C\c1cccn1-c1ccccc1,?,?,-14.6%,-9.9%,-4.8%,?,.,.
Cc1c(CC(=O)NCCc2ccc(Cl)cc2)c(=O)oc2c(C)c3occ(C(C)(C)C)c3cc12,-3.1%,-14.1%,.,.,38.7%,-1.6%[59 µM],.,.
COc1cccc(Cn2c(=O)c(-c3cccc(Cl)c3)nc3cncnc32)c1,.,.,-16.5%,.,.,0.3%[12.7 µM],.,.
CCN(CC)c1ccc(N=C2C(=O)Nc3ccccc32)cc1,15.8µM*,11.2µM*,?,-27.4%,?,6.31µM*,?,-3.9%
CCOC(=O)C1=C(C(C)=O)C(c2cccnc2)C(C#N)=C(N)O1 (stereo unspecified),?,-7.1%,-17.3%,-6.5%,17.2%,-4.2%[12.7 µM],.,.

# Compound activity deposited in PubChem by National Center for Advancing Translational Sciences (NCATS).
